Assay [1] can be described thus: qHTS assay to test for compound auto fluorescence at 535 nm (green) in HEK293 cells (AID 720680). On the technique in general: qHTS replaces the single test concentration by a dilution series.
Assay [2] in a line: qHTS assay to test for compound auto fluorescence at 460 nm (blue) in HEK293 cell free culture (AID 720681). A digest of the protocol: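 Test compounds were pinned into cell-free culture medium (DMEM with 10% FBS) and fluorescence was read directly at Ex/Em 405/460 nm. Signals were expressed as fluorescence equivalents of triamterene, with DMSO vehicle as control.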
Assay [3] in a line: qHTS assay to test for compound auto fluorescence at 535 nm (green) in HEK293 cell free culture (AID 720682). A digest of the protocol:
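DMEM + 10% FBS, cell-free; cpd or DMSO pinned in; Ex485/Em535 read; output as fluorescein-equivalent signal.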

Assay [4] can be described thus: qHTS assay to test for compound auto fluorescence at 590 nm (red) in HEK293 cell free culture (AID 720683). A digest of the protocol:
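Tox21 10K library compounds were pinned into cell-free DMEM with 10% FBS and fluorescence was read at excitation 540 nm. Activity is expressed as Rose Bengal sodium equivalency.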

Assay [5] in a line: qHTS assay to test for compound auto fluorescence at 590 nm (red) in HepG2 cell free culture (AID 720684). A digest of the protocol: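 Readout: intrinsic compound fluorescence at 590 nm emission after 540 nm excitation, scaled to Rose Bengal sodium. Matrix was cell-free MEM with 10% FBS; DMSO vehicle wells served as control.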
Assay [6] in a line: qHTS assay to test for compound auto fluorescence at 460 nm (blue) in HepG2 cell free culture (AID 720685). A digest of the protocol:
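Cell-free plates of MEM plus 10% FBS received 23 nL compound or DMSO vehicle; blue-channel (405/460 nm) intensity scored against triamterene as reference fluorophore.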

A short description of assay [7]: qHTS assay to test for compound auto fluorescence at 535 nm (green) in HepG2 cell free culture (AID 720686).
The nature of assay [8]: qHTS assay to test for compound auto fluorescence at 460 nm (blue) in HepG2 cells (AID 720687). A digest of the protocol:
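Cells (2,000/well in MEM with 10% FBS) attached overnight at 37 C, then were exposed to compound or DMSO for 1 hr at 37 C, 5% CO2. Fluorescence read at Ex/Em 405/460 nm, expressed as triamterene-equivalent signal.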

The target in assay [9] is Glucocorticoid receptor (Homo sapiens) (UniProt P04150). Description: qHTS assay to identify small molecule agonists of the glucocorticoid receptor (GR) signaling pathway (AID 720691; active means well fitted activation curve with a large enough effect in the signal ratio in the repeat runs, not every such curve was filed as active; inconclusive means weak or mixed curves, or effect the other way; inactive means no such curve, though single readings can be large or run the other way; the % refers to the signal ratio; further: potency means the concentration at half of the fitted maximal effect). A digest of the protocol:
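Measures GR pathway activation through a GRE-beta-lactamase reporter stably integrated in HeLa cells, with 18 h compound treatment at 37 C and fluorescence detection using a FRET substrate.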

Assay [10] can be described thus: qHTS assay to identify small molecule antagonists of the glucocorticoid receptor (GR) signaling pathway - cell viability counter screen (AID 720693). Further: nearly all actives have a fitted effect of over 55% in size.
The nature of assay [11]: qHTS assay for identifying genotoxic compounds that show differential cytotoxicity against isogenic chicken DT40 cell lines with known DNA damage response pathways - wild type cell line (AID 743012). Further: nearly all actives have a fitted effect of over 60% in size. Further: potency means the concentration at half of the fitted maximal effect. A digest of the protocol: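 Endpoint: CellTiter-Glo luminescence, 30 min RT. Cells: wild type DT40, 300/well. Exposure: compounds in DMSO, 40 h, 37 C/5% CO2, after ~0.5 h pre-incubation.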

Assay [12] can be described thus: qHTS assay for identifying genotoxic compounds that show differential cytotoxicity against isogenic chicken DT40 cell lines with known DNA damage response pathways - Rad54/Ku70 mutant cell line (AID 743015). Further: nearly all actives have a fitted effect of over 60% in size. Further: potency means the concentration at half of the fitted maximal effect.
A short description of assay [13]: qHTS assay to identify small molecule antagonists of the androgen receptor (AR) signaling pathway - cell viability counter screen (AID 743033; further: nearly all actives have a fitted effect of over 45% in size).
Assay [14] is described as follows: qHTS assay to identify small molecule antagonists of the androgen receptor (AR) signaling pathway using the MDA cell line - cell viability counter screen (AID 743041; further: nearly all actives have a fitted effect of over 45% in size). A digest of the protocol: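 qHTS viability read-out; MDA-kb2 AR-luc; R1881-stimulated; 16 h exposure at 37C, 0% CO2; CellTiter-Fluor, 30 min; fluorescence intensity.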
Assay [15] is described as follows: qHTS assay to identify small molecule antagonists of the thyroid receptor (TR) signaling pathway - cell viability counter screen (AID 743064). Further: nearly all actives have a fitted effect of over 50% in size. A digest of the protocol: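 Viability of T3-stimulated (1 nM final) GH3.TRE-Luc cells is measured by CellTiter-Fluor fluorescence after 23.5 h compound exposure at 37 °C plus 30 min reagent incubation.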
Assay [16] can be described thus: qHTS assay for identifying genotoxic compounds that show differential cytotoxicity against isogenic chicken DT40 cell lines with known DNA damage response pathways - Rev3 mutant cell line (AID 743014). Further: nearly all actives have a fitted effect of over 55% in size. Further: potency means the concentration at half of the fitted maximal effect.
Assay [17] concerns the target Glucocorticoid receptor (Homo sapiens) (UniProt P04150). Description: qHTS assay to identify small molecule antagonists of the glucocorticoid receptor (GR) signaling pathway (AID 720692; active means well fitted inhibition curve with a large enough effect in the signal ratio in the repeat runs, not every such curve was filed as active; inconclusive means weak or mixed curves, or effect the other way; inactive means no such curve, though single readings can be large or run the other way; the % refers to the signal ratio). A digest of the protocol: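 Tox21 10K library screened in concentration-response for blockade of dexamethasone (5 nM final)-induced GRE-bla reporter activity in HeLa cells; 18 h treatment, fluorescence read.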

Assay [18] deals with Androgen receptor (Homo sapiens) (UniProt P10275). Description: qHTS assay to identify small molecule agonists of the androgen receptor (AR) signaling pathway (AID 743036; active means well fitted activation curve with a large enough effect in the signal ratio in the repeat runs, with a control signal flat, not every such curve was filed as active; inconclusive means weak or mixed curves, or effect the other way; inactive means no such curve, though single readings can be large or run the other way; the % refers to the signal ratio). A digest of the protocol:
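Screening used 2,000 AR-bla HEK293 cells per well, treated 16 h at 37C with test compounds in DMSO alongside positive and DMSO-only controls; beta-lactamase activity was then read by LiveBLAzer B/G FRET fluorescence after 2 h at room temperature.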

Assay [19] shares this target. Description: qHTS assay to identify small molecule agonists of the androgen receptor (AR) signaling pathway using the MDA cell line (AID 743040; further: nearly all actives have a fitted effect of over 20% in size). A digest of the protocol:
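Agonist activity is measured as luciferase luminescence in human MDA-kb2 cells whose MMTV reporter responds to both AR and GR. Compounds in DMSO incubate 16 h at 37C, 0% CO2, and ONE-Glo is read after 30 min.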

For assay [20] the target is unchanged. Description: qHTS assay to identify small molecule antagonists of the androgen receptor (AR) signaling pathway using the MDA cell line (AID 743042; further: nearly all actives have a fitted effect of over 55% in size). A digest of the protocol:
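MDA-kb2 cells (human breast carcinoma, stably carrying an MMTV-luciferase reporter responsive to AR and GR) were plated at 3,000 cells/well and preincubated 5 hr at 37C, then given compound plus R1881 agonist for 16 h. ONE-Glo luminescence was read.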

The source made the active and inactive calls. Unless noted, the call rests on the fitted dose curve; in most records, active means well fitted curve in the direction sought with a large enough effect in the repeat runs; inconclusive means weak or mixed curves; inactive means no such curve, though single readings can be large; an effect the other way counts as inactive or inconclusive.

Sequence of Glucocorticoid receptor (Homo sapiens) (P04150 whole entry, looked up): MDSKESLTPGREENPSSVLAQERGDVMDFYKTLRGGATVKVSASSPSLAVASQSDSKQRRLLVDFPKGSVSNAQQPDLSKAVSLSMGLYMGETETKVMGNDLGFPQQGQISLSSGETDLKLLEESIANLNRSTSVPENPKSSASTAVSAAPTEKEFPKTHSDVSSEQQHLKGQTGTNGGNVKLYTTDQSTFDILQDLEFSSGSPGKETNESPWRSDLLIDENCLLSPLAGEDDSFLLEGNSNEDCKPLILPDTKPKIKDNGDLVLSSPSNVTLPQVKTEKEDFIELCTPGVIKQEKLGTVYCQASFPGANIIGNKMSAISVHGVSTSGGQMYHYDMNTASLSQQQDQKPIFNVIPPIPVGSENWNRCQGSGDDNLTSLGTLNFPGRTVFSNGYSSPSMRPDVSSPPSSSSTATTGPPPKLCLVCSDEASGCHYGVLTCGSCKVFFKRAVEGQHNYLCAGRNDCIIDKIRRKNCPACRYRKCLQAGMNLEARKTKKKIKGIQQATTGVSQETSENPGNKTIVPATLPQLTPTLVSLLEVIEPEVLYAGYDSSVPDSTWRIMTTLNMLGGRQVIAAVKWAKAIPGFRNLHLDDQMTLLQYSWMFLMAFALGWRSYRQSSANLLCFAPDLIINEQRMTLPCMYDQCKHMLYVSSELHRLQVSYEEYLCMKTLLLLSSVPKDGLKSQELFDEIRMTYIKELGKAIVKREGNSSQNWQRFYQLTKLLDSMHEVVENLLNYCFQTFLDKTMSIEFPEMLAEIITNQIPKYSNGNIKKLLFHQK
Sequence of Androgen receptor (Homo sapiens) (P10275 whole entry, looked up): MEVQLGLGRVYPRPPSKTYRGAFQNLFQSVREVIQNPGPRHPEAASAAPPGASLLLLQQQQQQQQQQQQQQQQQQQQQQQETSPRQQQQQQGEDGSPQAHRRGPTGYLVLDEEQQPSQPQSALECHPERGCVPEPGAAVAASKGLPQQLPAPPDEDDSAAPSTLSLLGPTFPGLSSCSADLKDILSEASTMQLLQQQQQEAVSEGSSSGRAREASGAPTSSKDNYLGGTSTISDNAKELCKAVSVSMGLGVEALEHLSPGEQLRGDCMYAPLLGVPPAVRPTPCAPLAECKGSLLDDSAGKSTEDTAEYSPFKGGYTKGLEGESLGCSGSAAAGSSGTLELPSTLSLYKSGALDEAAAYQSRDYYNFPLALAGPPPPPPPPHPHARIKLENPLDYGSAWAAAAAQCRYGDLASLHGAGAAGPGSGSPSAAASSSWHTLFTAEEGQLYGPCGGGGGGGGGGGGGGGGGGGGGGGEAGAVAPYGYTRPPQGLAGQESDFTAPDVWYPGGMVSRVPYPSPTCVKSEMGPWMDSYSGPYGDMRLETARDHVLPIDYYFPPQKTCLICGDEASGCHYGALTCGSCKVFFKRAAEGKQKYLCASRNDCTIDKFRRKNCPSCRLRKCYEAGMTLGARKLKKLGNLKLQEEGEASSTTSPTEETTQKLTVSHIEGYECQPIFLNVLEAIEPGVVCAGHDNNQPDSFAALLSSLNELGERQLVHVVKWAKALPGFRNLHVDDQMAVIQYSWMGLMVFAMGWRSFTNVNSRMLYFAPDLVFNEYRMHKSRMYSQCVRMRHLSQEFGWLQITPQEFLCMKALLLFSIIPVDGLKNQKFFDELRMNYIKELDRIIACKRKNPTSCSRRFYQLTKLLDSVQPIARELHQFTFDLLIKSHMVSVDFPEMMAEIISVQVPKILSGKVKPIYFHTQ

In the case of `C[C@@H]1C[C@H]2[C@@H]3CCC4=CC(=O)C=C[C@]4(C)[C@@]3(F)[C@@H](O)C[C@]2(C)[C@H]1C(=O)CO`, the outcome in assay [1], in assay [3], in [4], in assay [5] and in assay [7] was inactive. Further, the Potency entry in assay [2], in [6], in assay [8], in [10], in assay [13] and in assay [14] was “inactive” throughout. In addition, in [15], the Potency result was “inactive”. In addition, the Potency in assay [9] was 8.5 nM [inconclusive] (active); in assay [11], 13.3 µM (active); in assay [12], 26.6 µM (active).
Consider `CCCCCCCCCCCC[N+](C)(C)CC(=O)[O-]`, for which the compound was classed as inactive in assay [1], in assay [3], in assay [4], in assay [5] and in [7]. Moreover, the Potency result in assay [2], in [6], in [8], in assay [9] and in assay [14] was “inactive” throughout. The Potency in [11] is 27.3 µM (active); in assay [12] it was 61.1 µM (active).
Regarding `CC(C)(CCl)c1ccccc1`, the call in [1], in [3], in assay [4], in assay [5] and in [7] was inactive. The Potency entry in [2], in [6], in assay [8], in assay [10], in [11] and in [16] was “inactive” throughout. Besides, the Potency entry in assay [12], in [13], in assay [14] and in assay [15] was “inactive” throughout.
Regarding `Fc1c(F)c(F)c(Br)c(F)c1F`, the compound was called inactive in assay [1], in assay [3], in assay [4], in [5] and in assay [7]. The Potency result in [2], in assay [6], in [8], in assay [10], in assay [11] and in [12] was “inactive” each time. The Potency result in assay [13] and in assay [15] was “inactive” throughout.
Consider `Nc1ccc(S(=O)(=O)O)cc1`, for which the compound was called inactive in assay [1], in [3], in assay [4], in assay [5] and in assay [7]. The Potency entry in assay [2], in [6], in assay [8], in [10], in assay [12] and in [13] was “inactive” in each case. Besides, the Potency entry in [14] and in [15] was “inactive” throughout. The Potency in assay [16] is 54.8 µM (active).
Take `C[C@@H]1C[C@H]2[C@@H]3CCC4=CC(=O)C=C[C@]4(C)[C@@]3(F)[C@@H](O)C[C@]2(C)[C@@]1(O)C(=O)CO`: the call in assay [1], in [3], in assay [4], in assay [5] and in [7] was inactive. Moreover, the Potency entry in assay [2], in [6], in [8], in assay [10], in assay [13] and in [14] was “inactive” in each case. Also, the results for the Potency in assay [16] and in assay [12] were 0.553 µM (active) and 55.3 µM (active), respectively.
Regarding `C=CC(=C)CCCC(C)(C)OC(C)=O`, the outcome in [1], in assay [3], in assay [4], in assay [5] and in [7] was inactive. In addition, the Potency result in assay [2], in [6], in assay [9], in [17], in assay [10] and in [11] was “inactive” each time. The Potency entry in assay [12], in assay [13], in assay [18], in [19], in [14] and in assay [20] was “inactive” in each case.
In the case of `CCCCCCCCSCCO`, the call in [1], in [3], in assay [4], in assay [5] and in assay [7] was inactive. The Potency entry in assay [2], in [6], in assay [9], in [17], in assay [10] and in assay [11] was “inactive” in each case. For the same compound, the Potency result in assay [13], in assay [18], in assay [19], in assay [14], in assay [20] and in assay [15] was “inactive” throughout.
Consider `CCOC(=O)/C=C/C(=O)O`, for which the compound was called inactive in [1], in assay [3], in [4], in assay [5] and in [7]. Moreover, the Potency entry in assay [2], in assay [6], in assay [8], in assay [10], in assay [11] and in assay [13] was “inactive” each time. In addition, the Potency result in assay [18], in [19], in assay [14], in assay [20] and in assay [15] was “inactive” throughout.
Turning to `CC1=CC(O)CC(C)(C)C1` (configuration not stated), the outcome in assay [1], in assay [3], in assay [4], in assay [5] and in assay [7] was inactive. In addition, the Potency entry in assay [2], in assay [6], in assay [9], in assay [17], in assay [10] and in [11] was “inactive” each time. Also, the Potency result in assay [16], in [12], in assay [13], in assay [14] and in assay [15] was “inactive” throughout.
For the compound `CC(CCO)CCc1ccccc1` (configuration not stated), the call in [1], in [3], in assay [4], in [5] and in [7] was inactive. Also, the Potency result in assay [2], in assay [6], in assay [9], in [17], in assay [10] and in assay [12] was “inactive” throughout. In addition, the Potency result in assay [13], in [14] and in assay [15] was “inactive” in each case.
